The list is not random: actives were taken first. Their share in the collection is about 5.8%.
KB-3-1 cytotox = kills parental KB-3-1 adenocarcinoma cells; KB-3-1 viability, CellTiter-Glo ATP luminescence, 72 h; Potency, µM (top dose mostly 46.1 µM), hits mostly cytotoxic; 400,000 tested, 1.4% active; note: % is set by controls: 0 for no effect and ±100 for the full control effect; nearly all actives have a fitted effect of over 60% in size
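KB-3-1 cells, DMEM (no phenol red) + 10% FBS; compound by pin transfer, 72 h, 37 °C. Readout: CellTiter-Glo luminescence after 10 min. Data normalized, curve-fitted.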
MCF10A rerep = inducers of DNA re-replication in MCF 10A breast cells; MCF 10A DNA re-replication, Hoechst nuclear intensity, 48 h; Potency, µM (doses to about 46.1 µM), for inactives: at the highest dose activity, positive = re-replication, hits mostly activators; 350,000 tested, 2.9% active; AID 624296; note: % of control where 0% means no effect; nearly all actives have a fitted effect of over 50% in size
ALOX12 inh = blocks human arachidonate 12S-lipoxygenase | purified 12hLO, xylenol orange hydroperoxide absorbance | Potency, µM (top dose mostly 108 µM), inactives show top-dose activity change, negative = inhibition, usual class: inhibitors | 580,000 tested, 1.1% active; note: % is set by controls: 0 for no effect and ±100 for the full control effect
Target sequence (P18054 whole entry, looked up): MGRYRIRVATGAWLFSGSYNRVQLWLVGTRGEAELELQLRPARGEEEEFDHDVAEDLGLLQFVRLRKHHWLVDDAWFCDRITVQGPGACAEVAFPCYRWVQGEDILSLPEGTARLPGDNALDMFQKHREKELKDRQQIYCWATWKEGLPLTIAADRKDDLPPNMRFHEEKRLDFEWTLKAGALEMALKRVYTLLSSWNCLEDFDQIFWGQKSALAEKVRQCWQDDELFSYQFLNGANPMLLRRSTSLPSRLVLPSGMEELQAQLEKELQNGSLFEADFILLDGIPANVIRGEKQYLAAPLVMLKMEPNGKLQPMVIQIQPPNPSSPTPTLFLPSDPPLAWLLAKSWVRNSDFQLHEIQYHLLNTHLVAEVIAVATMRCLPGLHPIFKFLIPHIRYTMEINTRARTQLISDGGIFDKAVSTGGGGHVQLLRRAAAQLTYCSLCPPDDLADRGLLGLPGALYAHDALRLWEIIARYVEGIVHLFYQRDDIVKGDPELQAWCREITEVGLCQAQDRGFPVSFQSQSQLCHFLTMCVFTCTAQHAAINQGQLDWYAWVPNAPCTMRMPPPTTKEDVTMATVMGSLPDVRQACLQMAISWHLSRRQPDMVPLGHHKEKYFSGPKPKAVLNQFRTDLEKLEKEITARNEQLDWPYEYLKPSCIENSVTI
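Purified human 12hLO at 150 nM in 25 mM Hepes, 0.01% Triton X-100, pH 7.0, preincubated 15 min at room temperature with compound. Reaction started with 40 uM arachidonic acid, 30 min at room temperature. Hydroperoxide measured by Fe-xylenol orange, 573/405 nm absorbance ratio.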
KB-V1 MDR tox = KB-V1 MDR subline cytotoxicity; KB-V1 MDR cells viability, CellTiter-Glo, 72 h; Potency, µM (highest dose often 46.1 µM), most hits filed as cytotoxic; 400,000 tested, 3.4% active; note: % is set by controls: 0 for no effect and ±100 for the full control effect; nearly all actives have a fitted effect of over 60% in size
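Cytotoxicity toward P-gp-expressing KB-V1 cells was determined as loss of CellTiter-Glo luminescence after 72 h at 37 degrees C. Compounds were tested in quantitative HTS format across a concentration range, with curves fitted to normalized data.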
PINK1 expr mod = changes PINK1 expression. PINK1 immunofluorescence, high-content cytometry, 24 h. 410,000 tested, 0.2% active. Potency, µM (titrated, usually from 76.6 µM), inactives show at the top dose activation (PINK1 increase), hits mostly activators; active = well fitted activation curve with a large enough effect; inconclusive = small, poorly fitted or top-dose-only effect; cell line not stated here; note: % of control where 0% means no effect; nearly all actives have a fitted effect of over 65% in size
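Measures PINK1 amount and localization on or inside mitochondria by immunofluorescence. Stable cells get compounds at 5 concentrations for 24 hours before fixation and staining; CCCP controls included.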
SW480 rereplic = DNA re-replication induction in SW480 cells. SW480 DNA re-replication, Hoechst DNA content imaging, 48 h. Potency, µM (doses to about 46.1 µM), without a hit: top-dose re-replication activation, hits mostly activators. 340,000 tested, 1.8% active; note: % of control where 0% means no effect; nearly all actives have a fitted effect of over 55% in size
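DNA re-replication was detected as more nuclei of elevated Hoechst intensity after 48 hr exposure to compound (23 nL pinned per well of 250 cells).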
* hit, by the source's call; i = inactive; ? = inconclusive; nt = not tested or not shown; ! = not confirmed by another sample; [ ] = remark or other dose. Unless noted, calls come from the whole dose curve; as a rule, active = well fitted curve in the direction sought with a large enough effect; inconclusive = small, poorly fitted or top-dose-only effect, or another doubt; inactive = no such curve, though single readings can be large; an effect the other way counts as inactive or inconclusive. Potency is the fitted concentration of half-maximal effect.

SMILES	KB-3-1 cytotox	MCF10A rerep	ALOX12 inh	KB-V1 MDR tox	PINK1 expr mod	SW480 rereplic
C=CC(=O)N1C/C(=C/c2ccc(Cl)cc2)C(=O)/C(=C\c2ccc(Cl)cc2)C1	?	?	-27.2%	i	1.6%	1.46µM*
O=C(CCC1CCCO1)N1CCSCC1 (configuration not stated)	nt	nt	-57.3%	nt	nt	nt
COc1cn(-c2ccccc2)nc1C(=O)OCC(=O)NC1CCCC1	nt	nt	-21.2%	nt	nt	nt
CC(=O)Nc1cc(-c2nc3ccccc3s2)ccc1C	i	nt	-2.2%	i	2.4%	nt
CC(C)c1ccc(C2C3=C(COC3=O)Nc3cc4c(cc32)OCO4)cc1 (configuration not stated)	0.731µM*	?	21.6%	1.16µM*	1.1%	?
Cc1cc(NC(=O)c2ccccc2)no1	i	-11.9%	8.8%	i	0.9%	-1.0%
CCCn1c(=N)c(C(=O)NCc2cccnc2)cc2c(=O)n3cccc(C)c3nc21	i	nt	0.0%	?	-0.6%	nt
Cc1ccc(-c2csc(NC(=O)C3CCN(S(=O)(=O)c4cccs4)CC3)n2)cc1	6.51µM*	1.8%	-5.1%	9.2µM*	1.2%	?
CCOc1cc(C2NC(=S)NC(C)=C2C(=O)Nc2ccccc2)ccc1O (configuration not stated)	i	1.6%	?	?	-1.0%	4.4%
O=C(Nc1cnn(Cc2ccc(F)cc2)c1)C(c1ccccc1)c1ccccc1	?	0.2%	0.0%	5.17µM*	?	-103.8%
CN(C)CCCN(C(=O)c1cccc(C(F)(F)F)c1)c1nc2ccc(F)cc2s1	nt	nt	35.5µM*	nt	nt	nt
COc1ccc(-c2cc(C(F)(F)F)nc(-n3ccnc3C)n2)cc1	?	7.6%	-2.4%	20.6µM*	18.9%	-7.5%
O=C(Nc1ccc(F)cc1)c1cc(-c2ccco2)on1	nt	nt	2.1%	nt	nt	nt
O=S1(=O)NC2(CCCN(CCc3ccccc3)C2)COc2ccccc21 (configuration not stated)	nt	nt	5.9%[6.33 µM]	nt	nt	nt
COc1ccc(N(CC(=O)Nc2ccc3c(c2)OCO3)S(=O)(=O)c2ccccc2)cc1	i	-0.5%	0.5%	i	-0.4%	-10.6%
N#C/C(=C\c1cccnc1)C(=O)NC1CCCC1	nt	nt	-23.3%	nt	nt	nt
C(=N\N=C(c1ccccc1)c1ccccc1)/c1ccncc1	nt	nt	-14.8%	nt	nt	nt
COc1ccccc1NC(=O)COc1ccc(-c2nn(C)c(=O)c3ccccc23)cc1	?	15.2%	-5.9%	18.4µM*!	-0.3%	0.1%
CN(CCOc1ccc(F)cc1)C(=O)c1ccc2ccccc2n1	nt	nt	3.9%	nt	nt	nt
CC1CCN(C(=O)CSc2nc3ccccc3c(=O)n2Cc2ccc3c(c2)OCO3)CC1	?	?	-20.9%	4.61µM*	0.5%[38.3 µM]	19.1%
CCOC(=O)c1c(NC(=O)c2ccccc2Br)sc2c1CCc1ccccc1-2	i	?	?	13µM*	?	16.4µM*
COc1ccccc1-c1cncnc1Nc1ccccc1	nt	nt	39.8µM*	nt	-0.5%	nt
Cc1nc2ccc(C(=O)OC(C)C(=O)NC(=O)NCc3ccccc3)cc2nc1C (configuration not stated)	nt	nt	-17.9%	nt	nt	nt
CCOC(=O)Nc1ccc2nc(Sc3ccc(Cl)cc3)sc2c1	i	?	?	i	10.5%	16.4µM*
Cc1ccc(-n2ncc3c(SCc4cccc(C)c4)ncnc32)cc1	i	1.3%	-21.3%	i	0.2%	-0.6%
SMILES	KB-3-1 cytotox	MCF10A rerep	ALOX12 inh	KB-V1 MDR tox	PINK1 expr mod	SW480 rereplic
COc1ccc(CC(=O)N2CCc3cc(OC)c(OC)cc3C2COc2ccc(F)cc2)cc1 (configuration not stated)	i	nt	4.2%	7.31µM*	-3.3%	nt
CCOc1ccc(C(=O)N2CCC(NS(=O)(=O)c3cccs3)CC2)cc1	nt	nt	-1.3%	nt	nt	nt
CC(C)(O)C#Cc1ccc([C@@H]2C[C@H]3CN(c4ccccc4)C(=O)[C@]34CCCN24)s1	?	?	-12.2%	i	0.2%	8.2µM*
Cc1ccc2ccc[n+](Cc3ccccc3)c2c1	5.17µM*	3.5%	-1.4%	i	1.3%	11.2%
C[C@]12CCC(=O)C=C1CC[C@@H]1[C@@H]2CC[C@@]2(C)[C@H]1CC[C@@]21CCC(=O)O1	i	-0.3%	?	i	1.6%	8.2%
COCc1cc(C)nc2sc(C(=O)Nc3ccccc3Br)c(N)c12	i	?	?	i	15.4%	1.84µM*
COc1cncc(CN2CCC3(CC2)OC(=O)N(Cc2csc(C)n2)C3(C)c2ccccc2)c1 (configuration not stated)	nt	nt	30.1%	nt	nt	nt
Cc1cc(C(=O)NC2CCCC2)c2c(C3CCNC3)noc2n1 (configuration not stated)	nt	nt	5.1%[6.33 µM]	nt	nt	nt

Bioassay records (PubChem BioAssay)
